Results on 21 molecules are retold here after PubChem BioAssay.

The source made the active and inactive calls.

Assay [1] relates to XIP peptide (Xip251-270) binding. Briefly: XIP fragment 251-270 binding compounds – biochemical, small-molecule microarray, fluorescence 635/667 nm, 0.1 µg/mL protein, primary screen (AID 1182). The conditions noted are these: fluorescent protein binding, 635 nm, higher = more signal, called active from +8 up or from −8 down.
Assay [2] relates to XIP peptide (Xip251-270). Briefly: compounds binding XIP fragment 251-270 – biochemical, small-molecule microarray, fluorescence 635/667 nm, 0.5 µg/mL protein, primary screen (AID 1183). The conditions noted are these: fluorescence 635 nm, higher = more signal.
The nature of assay [3]: blood-stage malaria parasite viability loss – strain 3D7, DAPI fluorescence, 100 nL, primary screen (AID 1184).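 Also: parasites grown inside human red blood cells in medium with human serum.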 The conditions noted are these: P. falciparum 3D7 growth, 3 d, higher = more signal.
Assay [4] deals with Homeobox protein Hox-A13 (Mus musculus) (UniProt Q62424). Briefly: disruptors of Hoxa13 oligonucleotide interaction – biochemical, fluorescence polarization, labeled oligonucleotide, primary screen (AID 1185). The conditions noted are these: Hoxa13:DNA binding, 15 min, higher = more signal, called active from +8 up or from −8 down. For orientation: Fluorescence polarisation rises when a labelled molecule tumbles more slowly, as on binding a larger partner.
Sequence of Homeobox protein Hox-A13 (Mus musculus) (Q62424 whole entry, looked up): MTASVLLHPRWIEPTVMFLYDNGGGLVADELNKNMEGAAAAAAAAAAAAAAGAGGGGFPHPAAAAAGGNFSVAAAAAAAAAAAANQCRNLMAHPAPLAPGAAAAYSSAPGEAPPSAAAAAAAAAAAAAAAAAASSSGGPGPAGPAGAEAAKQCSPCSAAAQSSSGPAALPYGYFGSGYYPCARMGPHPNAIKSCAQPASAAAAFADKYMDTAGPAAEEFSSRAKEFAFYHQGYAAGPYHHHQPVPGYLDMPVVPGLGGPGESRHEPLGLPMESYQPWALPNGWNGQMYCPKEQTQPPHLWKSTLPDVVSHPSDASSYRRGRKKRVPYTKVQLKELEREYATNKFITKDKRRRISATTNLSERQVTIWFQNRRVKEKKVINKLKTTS

On to `COC(=O)CC=C[C@@H](C)[C@@H](C=NO[C@H](C)c1cn([C@H](CO)Cc2ccccc2)nn1)OC`, for which the composite z-score in assay [1] is 0.312 (inactive); in assay [2] it was 0.367. Besides, the z-score in assay [3] is -0.866; in assay [4], -1.89 (inactive).
Take `CCOC(=O)[C@H](Cc1ccccc1)NC(=O)CCC1CC(OC(=O)NCCc2ccc(F)cc2)CC2(CCCC(COC(=O)NCCCN3CCCC3=O)O2)O1` (some centres undefined): the results for the composite z-score in assay [1] and in assay [2] were 0.414 (inactive) and 0.701, respectively. In addition, the z-score in assay [3] is -1.6; in assay [4], -2.25 (inactive).
Take `CC(C)(C)N1C(=O)[C@H]2[C@H]3[C@H](O)[C@H](O)CC(=NO[C@@H]4O[C@H](CO)[C@@H](O)[C@H](O)[C@H]4O)[C@H]3CC[C@H]2C1=O`: the composite z-score is 0.0127 (inactive) in assay [1] and 0.271 in assay [2]. In addition, the z-score in assay [3] was -1.62; in assay [4], -4.08 (inactive).
On to `O=C1C[C@@H](O)[C@@H](O)[C@@H]2[C@@H]3C(=O)N(C[C@@H]4CCCO4)C(=O)[C@@H]3CC[C@@H]12`, for which the composite z-score in assay [1] was 0.74 (inactive); in assay [2], 0.592. In addition, the z-score in assay [3] was -0.223; in assay [4], 0.368 (inactive).
Regarding `CC(C)CON=C1C[C@@H](O)[C@@H](O)[C@@H]2[C@@H]3C(=O)N(C(C)(C)C)C(=O)[C@@H]3CC[C@H]12`, the composite z-score in assay [1] was 1.9 (inactive); in assay [2], 0.494. The z-score in assay [3] is 1.75; in assay [4], -0.219 (inactive).
Consider `CCOC(=O)[C@H](CC(C)C)NC(=O)CCC1CC(OC(=O)NCCc2ccc(F)cc2)CC2(CCCC(COC(=O)NCCOc3ccccc3)O2)O1` (some centres undefined), for which the composite z-score in assay [1] is 0.679 (inactive); in assay [2], 0.31. Besides, the z-score in assay [3] is -2.02; in assay [4] it was -6.97 (inactive).
On to `CCN1C(=O)[C@H]2[C@H]3[C@H](O)[C@H](O)CC(=NOCC(C)C)[C@@H]3CC[C@H]2C1=O`, for which the composite z-score is 0.821 (inactive) in assay [1] and 0.645 in assay [2]. Further, the z-score in assay [3] is -0.108; in assay [4], -1.62 (inactive).
As for `CO[C@H]1COC(=O)[C@H](C)NC(=O)CC=C[C@@H](C)[C@H](OC)COC(=O)[C@@H](OCc2ccccc2)C=C[C@@H]1C`, the composite z-score is -0.296 (inactive) in assay [1] and -0.54 in assay [2]. Also, the z-score in assay [3] was 0.112; in assay [4] it was -0.22 (inactive).
Regarding `CCOC(=O)NN=C1C[C@@H](O)[C@@H](O)[C@@H]2[C@@H]3C(=O)N(Cc4ccc5c(c4)OCO5)C(=O)[C@@H]3CC[C@H]12`, the composite z-score in assay [1] is 2.21 (inactive); in assay [2], -0.437. Besides, the z-score is -0.948 in assay [3] and -0.227 (inactive) in assay [4].
For `CO[C@H]1COC(=O)CC=C[C@@H](C)[C@H](NS(=O)(=O)c2ccc(C)cc2)COC(=O)CCC[C@@H]1C`, the composite z-score in assay [1] was 0.0922 (inactive); in assay [2] it was 0.231. Besides, the z-score in assay [3] was 1.19; in assay [4] it was -0.499 (inactive).
Regarding `O=C1CCCC(C2=CCCCC2=O)C1` (centres undefined), the results for the composite z-score in assay [1] and in assay [2] were -0.273 (inactive) and 0.0997, respectively. Further, the results for the z-score in assay [3] and in assay [4] were 0.488 and -1.63 (inactive), respectively.
`Cc1cc2c(nc1C)CCCCN2CC(C)ON=C[C@@H](C)[C@H](OCc1ccccc1)C(C)C` (some centres undefined): the composite z-score was -0.398 (inactive) in assay [1] and -0.0948 in assay [2]. Besides, the results for the z-score in assay [3] and in assay [4] were -0.109 and -3.66 (inactive), respectively.
Turning to `COc1cc(O)c(C(=O)C=Cc2ccc3c(c2)OCO3)c(OC)c1`, the composite z-score in assay [1] is -0.156 (inactive); in assay [2] it was -0.218. The values for the z-score in assay [3] and in assay [4] were -0.973 and -0.978 (inactive), respectively.
Take `COC(=O)CC=C[C@@H](C)[C@@H](C=NO[C@@H](C)c1cc(-c2c(C)cc(C)cc2C)no1)NS(=O)(=O)c1ccc(C)cc1`: the composite z-score in assay [1] is -0.105 (inactive); in assay [2] it was -0.91. The z-score in assay [3] was -0.842; in assay [4], -2.92 (inactive).
The corresponding values for `CCOC(=O)[C@H](CC(C)C)NC(=O)CCC1CC(OC(=O)NCc2cccc3ccccc23)CC2(CCCC(COC(=O)NCCOC)O2)O1` (some centres undefined) are -0.182 (inactive), 0.446, -1.88 and -3.68 (inactive).
As for `CCOC(=O)[C@H](Cc1ccccc1)NC(=O)CCC1CC(OC(=O)NCCc2ccc(F)cc2)CC2(CCCC(COC(=O)NCC3CCCCC3)O2)O1` (some centres undefined), the composite z-score in assay [1] is 0.233 (inactive); in assay [2], 0.605. Further, the results for the z-score in assay [3] and in assay [4] were -1.82 and -2.33 (inactive), respectively.
In the case of `COc1ccc(O[C@@H]2[C@H](O)CO[C@H]2C=Cc2ccccc2)cc1`, the values for the composite z-score in assay [1] and in assay [2] were 0.266 (inactive) and -0.0143, respectively. Also, the z-score was 0.465 in assay [3] and -1.16 (inactive) in assay [4].
Take `CCC1=NOC(CCC2CC(OC(=O)NCc3cccc4c3OCO4)CC3(CCCC(COC(=O)NCCc4ccccc4OC)O3)O2)C1` (centres undefined): the composite z-score in assay [1] is 1.87 (inactive); in assay [2], 0.357. For the same molecule, the z-score in assay [3] was -0.95; in assay [4], -6.1 (inactive).
`Cn1c(=O)n2n(c1=O)[C@H]1[C@H](O)[C@@H]3O[C@@H]3C(=O)[C@H]1CC2`: the composite z-score in assay [1] is 0.151 (inactive); in assay [2], 0.186. Moreover, the z-score in assay [3] was 0.551; in assay [4], 0.336 (inactive).
In the case of `O=C1CCCC=C1C(CCc1ccccc1)OC(=O)c1ccc(Br)cc1` (centres undefined), the composite z-score in assay [1] is 0.622 (inactive); in assay [2], -0.198. Moreover, the z-score in assay [3] is -0.108; in assay [4], -1.88 (inactive).
For the molecule `COC(=O)[C@H](C)NC(=O)CCC1CC(OC(=O)NCc2ccc3c(c2)OCO3)CC2(CCCC(COC(=O)NCCc3ccccc3OC)O2)O1` (some centres undefined), the composite z-score is 0.516 (inactive) in assay [1] and 0.588 in assay [2]. The z-score was -0.143 in assay [3] and -6.43 (inactive) in assay [4].
